The record followed here is publication PMC5515408, “Sequence-specific DNA binding by MYC/MAX to low-affinity non-E-box motifs”.

The full ranking holds about 5,000 sequences; the median of “log2 normalized fluorescence” is about 0.089, and the highest 2% start at about 0.81. The full list was thinned out, with the highest values kept by preference.

This experiment deals with MYC (p64);MAX (p21), in MYC:MAX (human;human, UniProt P01106-1;P61244-2 1-439;1-151, |). The experiment is described as follows: protein-binding microarray (anti-MAX antibody); PBM: 15 mM Tris-HCl pH 7.5, 100 mM KCl, 0.075% NP40, 7.5 mM beta-mercaptoethanol, 375 ng/ul BSA, 8 ng/ul poly(dA-dT):(dA-dT), 550 ng complex, 60 min, room tempe; high values mean tight binding. Conditions: protein: recombinant;recombinant; tags: 6xHis;6xHis; copies: 1;1; label: 3' end of printed strand (linker) attached to glass slide; dsDNA, one strand shown. The method in brief: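 A custom Agilent glass array held ~5000 unique 12-nt sequences in triplicate spots, made double-stranded by primer extension. His-tagged human MYC:MAX or MAX:MAX dimers (550 ng, produced in E. coli) were applied for 60 min at room temperature in Tris-KCl buffer, pH 7.5, with NP40, BSA and poly(dA-dT) competitor. Anti-MAX and secondary antibodies detected bound protein, with scanning at 543 nm, and binding is given as log2 normalized fluorescence.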
Sequence of MYC (p64);MAX (p21), in MYC:MAX (P01106 16-454, chain 1 of 2): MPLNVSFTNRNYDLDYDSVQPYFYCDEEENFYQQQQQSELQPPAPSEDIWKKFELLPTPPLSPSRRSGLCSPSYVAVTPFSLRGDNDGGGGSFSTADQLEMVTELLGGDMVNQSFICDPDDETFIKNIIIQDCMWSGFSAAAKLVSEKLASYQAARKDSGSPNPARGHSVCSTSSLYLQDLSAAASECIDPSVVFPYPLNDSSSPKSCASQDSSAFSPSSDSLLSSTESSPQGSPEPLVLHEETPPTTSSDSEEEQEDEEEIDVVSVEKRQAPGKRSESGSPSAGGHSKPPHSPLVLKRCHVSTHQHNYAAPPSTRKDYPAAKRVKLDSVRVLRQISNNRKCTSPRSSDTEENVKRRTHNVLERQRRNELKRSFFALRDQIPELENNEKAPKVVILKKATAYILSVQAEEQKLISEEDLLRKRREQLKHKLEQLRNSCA
Sequence of MYC (p64);MAX (p21), in MYC:MAX (P61244 other isoform, or with tags, fused parts or gaps |, chain 2 of 2): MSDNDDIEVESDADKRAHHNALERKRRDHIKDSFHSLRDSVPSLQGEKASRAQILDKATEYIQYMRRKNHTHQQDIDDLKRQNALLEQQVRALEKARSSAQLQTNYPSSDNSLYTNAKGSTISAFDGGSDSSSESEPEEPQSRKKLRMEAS
Turning to “CCGGCTGACCTGTTGTATTAATAGCTAAGATTACTATATCGACG”, the binding signal was 0.216 log2 normalized fluorescence.
With “CCGGCGTACACGTGGTCTTAATAGCTAAGATTACTATATCGACG” the figure was 0.89 log2 normalized fluorescence.
Take “CCGGCTGACCTCTGGTATTAATAGCTAAGATTACTATATCGACG”: the binding signal was -0.0273 log2 normalized fluorescence.
With “CCGGCCACCACGTGGTATTAATAGCTAAGATTACTATATCGACG” the figure was 0.975 log2 normalized fluorescence; with “CCGGCTGGCACCTGGCATTAATAGCTAAGATTACTATATCGACG”, 0.319 log2 normalized fluorescence; with “CCGGCGATCACGTGGTATTAATAGCTAAGATTACTATATCGACG”, 0.946 log2 normalized fluorescence.
As to “CCGGCTGACACGTGCTGTTAATAGCTAAGATTACTATATCGACG”, the binding signal is 0.743 log2 normalized fluorescence.
For “CCGGCTCACACGTGATATTAATAGCTAAGATTACTATATCGACG” the value was 0.75 log2 normalized fluorescence; for “CCGGCTAGCACGTGGCATTAATAGCTAAGATTACTATATCGACG”, 0.803 log2 normalized fluorescence; for “CCGGCATTCACGTGGTATTAATAGCTAAGATTACTATATCGACG”, 0.958 log2 normalized fluorescence.
As for “CCGGCACCCACGTGGTATTAATAGCTAAGATTACTATATCGACG”, the binding signal is 0.845 log2 normalized fluorescence.
With “CCGGCTGACCGTAAGTATTAATAGCTAAGATTACTATATCGACG” the figure was 0.214 log2 normalized fluorescence; with “CCGGCGCACACGTGGTATTAATAGCTAAGATTACTATATCGACG”, 0.906 log2 normalized fluorescence.
Consider “CCGGCTGGGTCGTGGTATTAATAGCTAAGATTACTATATCGACG”, for which the binding signal is 0.0754 log2 normalized fluorescence.
On to “CCGGCTGACGTTGTGTATTAATAGCTAAGATTACTATATCGACG”, for which the binding signal is 0.16 log2 normalized fluorescence.
With “CCGGCAGACTCGTTGTATTAATAGCTAAGATTACTATATCGACG” the figure was 0.374 log2 normalized fluorescence.
For “CCGGCTGAGGGACGGTATTAATAGCTAAGATTACTATATCGACG” the value was 0.0602 log2 normalized fluorescence; for “CCGGCTGCCACGTGCTTTTAATAGCTAAGATTACTATATCGACG”, 0.652 log2 normalized fluorescence; for “CCGGCTGACACGTGTGTTTAATAGCTAAGATTACTATATCGACG”, 0.7 log2 normalized fluorescence.
For “CCGGCTGACAACTGGTTTTAATAGCTAAGATTACTATATCGACG” the value was 0.195 log2 normalized fluorescence; for “CCGGCTGACACGTGGGATTAATAGCTAAGATTACTATATCGACG”, 0.669 log2 normalized fluorescence; for “CCGGCTGAGTATACGTATTAATAGCTAAGATTACTATATCGACG”, 0.0171 log2 normalized fluorescence.
Consider “CCGGCTCCCACGTGGTATTAATAGCTAAGATTACTATATCGACG”, for which the binding signal is 0.763 log2 normalized fluorescence.
On to “CCGGCTGAGCAGCGGTATTAATAGCTAAGATTACTATATCGACG”, for which the binding signal was 0.0954 log2 normalized fluorescence.
With “CCGGCTGACACGTGGCGTTAATAGCTAAGATTACTATATCGACG” the figure was 0.519 log2 normalized fluorescence; with “CCGGCTGAGGGCTTGTATTAATAGCTAAGATTACTATATCGACG”, 0.0447 log2 normalized fluorescence.
In the case of “CCGGCTGAGTACCTGTATTAATAGCTAAGATTACTATATCGACG”, the binding signal is 0.076 log2 normalized fluorescence.
For “CCGGCTGACCAAGTGTATTAATAGCTAAGATTACTATATCGACG” the value was 0.214 log2 normalized fluorescence; for “CCGGCTGCCACGTGGTGTTAATAGCTAAGATTACTATATCGACG”, 0.763 log2 normalized fluorescence; for “CCGGCTGAGAACACGTATTAATAGCTAAGATTACTATATCGACG”, 0.318 log2 normalized fluorescence.
As to “CCGGCAAGCACGTGGTATTAATAGCTAAGATTACTATATCGACG”, the binding signal is 0.835 log2 normalized fluorescence.
Take “CCGGCGCAAACGTGGTATTAATAGCTAAGATTACTATATCGACG”: the binding signal is 0.579 log2 normalized fluorescence.
With “CCGGCTGACCACATGTATTAATAGCTAAGATTACTATATCGACG” the figure was 0.581 log2 normalized fluorescence.
On to “CCGGCGACCACGTGGTATTAATAGCTAAGATTACTATATCGACG”, for which the binding signal was 0.741 log2 normalized fluorescence.
For “CCGGCTGACACGCGCTATTAATAGCTAAGATTACTATATCGACG” the value was 0.811 log2 normalized fluorescence.
With “CCGGCAGATACGTGGTGTTAATAGCTAAGATTACTATATCGACG” the figure was 0.257 log2 normalized fluorescence; with “CCGGCTGAGGGAGAGTATTAATAGCTAAGATTACTATATCGACG”, -0.0403 log2 normalized fluorescence; with “CCGGCTGACACGTGATATTAATAGCTAAGATTACTATATCGACG”, 0.522 log2 normalized fluorescence.
With “CCGGCTGACACGGCGTATTAATAGCTAAGATTACTATATCGACG” the figure was 0.188 log2 normalized fluorescence; with “CCGGCTTTCACGTGGTATTAATAGCTAAGATTACTATATCGACG”, 0.847 log2 normalized fluorescence; with “CCGGCTGAATCTTGGTATTAATAGCTAAGATTACTATATCGACG”, -0.0321 log2 normalized fluorescence.
For “CCGGCACTCACGTGGTATTAATAGCTAAGATTACTATATCGACG”, the binding signal is 0.862 log2 normalized fluorescence.
For “CCGGCTGACACGTGGTATTAATAGCTAAGATTACTATATCGACG”, the binding signal was 0.825 log2 normalized fluorescence.
With “CCGGCTGATGTTCTGTATTAATAGCTAAGATTACTATATCGACG” the figure was 0.261 log2 normalized fluorescence.
For “CCGGCCTCCACGTGGTATTAATAGCTAAGATTACTATATCGACG” the value was 0.737 log2 normalized fluorescence; for “CCGGCGGCCACGTGGTATTAATAGCTAAGATTACTATATCGACG”, 0.783 log2 normalized fluorescence; for “CCGGCTGATGATGCGTATTAATAGCTAAGATTACTATATCGACG”, 0.112 log2 normalized fluorescence.
With “CCGGCTGACACGTGGAATTAATAGCTAAGATTACTATATCGACG” the figure was 0.698 log2 normalized fluorescence.
On to “CCGGCCTACACGTGGTGTTAATAGCTAAGATTACTATATCGACG”, for which the binding signal was 0.779 log2 normalized fluorescence.
With “CCGGCTGACACGTCATGTTAATAGCTAAGATTACTATATCGACG” the figure was 0.5 log2 normalized fluorescence; with “CCGGCTGGTACGTGGTCTTAATAGCTAAGATTACTATATCGACG”, 0.364 log2 normalized fluorescence.
As to “CCGGCTGACACGTGCAATTAATAGCTAAGATTACTATATCGACG”, the binding signal is 0.779 log2 normalized fluorescence.
As to “CCGGCGGGCACGTGGTATTAATAGCTAAGATTACTATATCGACG”, the binding signal is 0.738 log2 normalized fluorescence.
With “CCGGCCAACACGTTGTATTAATAGCTAAGATTACTATATCGACG” the figure was 0.669 log2 normalized fluorescence; with “CCGGCTGTCACGTGGAATTAATAGCTAAGATTACTATATCGACG”, 0.766 log2 normalized fluorescence.
As for “CCGGCGCTCACGTGGTATTAATAGCTAAGATTACTATATCGACG”, the binding signal is 0.815 log2 normalized fluorescence.
For “CCGGCCGACACGTGTTATTAATAGCTAAGATTACTATATCGACG” the value was 0.999 log2 normalized fluorescence.
With “CCGGCTGACACGTGAATTTAATAGCTAAGATTACTATATCGACG” the figure was 0.712 log2 normalized fluorescence.
